Data on eight compounds can be found in PubChem BioAssay (NCI).

Test systems include SK-MEL-2 melanoma; EKVX NSCLC; SN12C renal; UO-31 renal; TK-10 renal; ACHN renal; CAKI-1 renal; A498 renal; CCRF-CEM leukemia; MOLT-4 leukemia; SR leukemia; RPMI-8226 leukemia; OVCAR-8 ovarian; OVCAR-5 ovarian; OVCAR-4 ovarian; SK-OV-3 ovarian; IGROV1 ovarian; OVCAR-3 ovarian; HS 578T breast; NCI/ADR-RES ovarian.
Assay in all cases: NCI-60 one-dose screen, 48 h (100 = growth as untreated, 0 = no growth, -100 = all killed)
Holding throughout (details): 10 µM unless noted

About 83,000 compounds went through this panel and 20% of them were active in at least one assay; those are over-represented in the sample as a whole.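 How to read the values: 0–100, growth inhibition (40 = 60% inhibited); 0, no net growth; -100 to 0, cell death (-40 = 40% of starting cells died; -100 = all dead).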 A number with no mark means an inactive call. Calls of active or inactive are those of the source. Rule for the calls: active = growth percent below 10; inactive = the rest.

Take `COc1ccc(-c2nn(-c3ccccc3)cc2/C=C/C(=O)NNC(=O)Nc2ccc(C)cc2)cc1`: the growth was 102% in the test on SK-MEL-2 melanoma; 97.2% in the test with EKVX NSCLC; 97% with SN12C renal; 84.2% in the test on UO-31 renal; 99% in the test on TK-10 renal; 102% in the test on ACHN renal. For the same compound, the growth in the test on CAKI-1 renal was 91.5%; with A498 renal, 109%; in the test with CCRF-CEM leukemia it was 47.4%; in the test with MOLT-4 leukemia, 43%; in the test with SR leukemia, 64%; in the test on RPMI-8226 leukemia, 93.3%. The growth in the test on OVCAR-8 ovarian was 98.1%; with OVCAR-5 ovarian, 103%; in the test on OVCAR-4 ovarian it was 101%; in the test on SK-OV-3 ovarian, 92.8%; with IGROV1 ovarian, 93%; with OVCAR-3 ovarian it was 107%. In addition, the results for the growth in the test with HS 578T breast and with NCI/ADR-RES ovarian were 99.7% and 92.8%, respectively.

Consider `CNC(=O)c1cc(Oc2ccc3c(c2)sc2nc(-c4ccc(OC)cc4)cn23)ccn1`, for which the growth is 44.2% with SK-MEL-2 melanoma; 52.7% with EKVX NSCLC; 69.7% in the test with SN12C renal; 52.2% with UO-31 renal; 21.1% in the test with TK-10 renal; 83.8% in the test on ACHN renal. For the same compound, the growth in the test with CAKI-1 renal was 85.5%; in the test on A498 renal, 16.9%; with CCRF-CEM leukemia it was 66.9%; in the test on MOLT-4 leukemia, 76.6%; with SR leukemia it was 38%; with RPMI-8226 leukemia, 20.2%. Also, the growth with OVCAR-8 ovarian is 52.4%; in the test on OVCAR-5 ovarian, 36%; in the test with OVCAR-4 ovarian, 65.8%; in the test on SK-OV-3 ovarian, 16.8%; with IGROV1 ovarian it was 83.3%; with OVCAR-3 ovarian it was 4.08% (active). In addition, the growth in the test with HS 578T breast was 76.8%; in the test on NCI/ADR-RES ovarian, 71.3%.

With `Cc1[nH]c(C2CC(c3ccc(C(F)(F)F)c(F)c3)=NN2c2ccccc2)c(C)c1C(=O)NCC(F)(F)F` (stereo not given), the growth with SK-MEL-2 melanoma is 104%; in the test on EKVX NSCLC, 69.3%; with SN12C renal, 90.7%; with UO-31 renal it was 58.8%; in the test on TK-10 renal, 151%; in the test on ACHN renal, 95.8%. Also, the growth is 59% in the test with CAKI-1 renal; 48.2% with A498 renal; 79.4% in the test with CCRF-CEM leukemia; 58.3% in the test on MOLT-4 leukemia; 81.6% with SR leukemia; 70.7% with RPMI-8226 leukemia. Besides, the growth was 87.8% in the test on OVCAR-8 ovarian; 94.8% in the test on OVCAR-5 ovarian; 92.5% in the test with OVCAR-4 ovarian; 85.6% in the test with SK-OV-3 ovarian; 67.3% in the test with IGROV1 ovarian; 98.2% with OVCAR-3 ovarian. Moreover, the growth was 87% with HS 578T breast and 89.7% with NCI/ADR-RES ovarian.

With `CN1CCN(c2ccc3nc4c(nc3c2C(F)(F)F)C(=O)c2ncccc2C4=O)CC1`, the growth in the test with SK-MEL-2 melanoma was -34.5% (active); with EKVX NSCLC, 5.13% (active); with SN12C renal, -95.4% (active); in the test with UO-31 renal, -19.1% (active); with TK-10 renal, 80.3%; in the test on ACHN renal it was -44.2% (active). Besides, the growth in the test with CAKI-1 renal was 33.1%; with A498 renal it was -21.1% (active); in the test on CCRF-CEM leukemia, 5.71% (active); in the test on MOLT-4 leukemia, -36.4% (active); in the test with SR leukemia it was -27.2% (active); in the test on RPMI-8226 leukemia, 27.6%. The growth was -10.9% (active) with OVCAR-8 ovarian; -90.4% (active) in the test on OVCAR-5 ovarian; -91.1% (active) in the test with OVCAR-4 ovarian; 29.7% in the test with SK-OV-3 ovarian; -32.6% (active) in the test on IGROV1 ovarian; -27.9% (active) in the test with OVCAR-3 ovarian. Further, the growth in the test with HS 578T breast is -16% (active); in the test with NCI/ADR-RES ovarian, 10.1%.

Regarding `CCN1CCN(c2cc(C)nc(N(CCNc3ccnc4cc(Cl)ccc34)Cc3ccc4c(c3)OCO4)n2)CC1`, the growth is -82.8% (active) with SK-MEL-2 melanoma; 22.2% in the test on EKVX NSCLC; 74.4% in the test with SN12C renal; -30.6% (active) in the test on UO-31 renal; -48% (active) in the test with TK-10 renal; 0.724% (active) in the test on ACHN renal. In addition, the growth with CAKI-1 renal was 53.6%; in the test on A498 renal, -1.76% (active); in the test on CCRF-CEM leukemia it was -18.5% (active); in the test with MOLT-4 leukemia, -34.1% (active); in the test with SR leukemia it was -44.9% (active); in the test on RPMI-8226 leukemia, -19.3% (active). In addition, the growth with OVCAR-8 ovarian was 3.09% (active); in the test on OVCAR-5 ovarian it was 40.5%; in the test with OVCAR-4 ovarian, 19.8%; in the test on SK-OV-3 ovarian it was -16.2% (active); in the test with IGROV1 ovarian it was 10.2%; with OVCAR-3 ovarian it was -55.8% (active). In addition, the figures for the growth with HS 578T breast and with NCI/ADR-RES ovarian were 30% and -13.9% (active), respectively.

Turning to `COc1cc(C(=O)c2c(-c3ccccc3)oc3c(OC)cccc23)cc(OC)c1OC`, the growth in the test with SK-MEL-2 melanoma was 53%; with EKVX NSCLC it was 35.3%; in the test with SN12C renal, 22.1%; in the test with UO-31 renal, 28.2%; in the test with TK-10 renal, 61.4%; in the test on ACHN renal, 17.7%. For the same compound, the growth in the test on CAKI-1 renal was 19.6%; in the test with A498 renal it was -28% (active); with CCRF-CEM leukemia, 10.2%; in the test with MOLT-4 leukemia, 11.4%; in the test on SR leukemia it was 6.57% (active); with RPMI-8226 leukemia it was 17.6%. The growth is 17.2% with OVCAR-8 ovarian; 39.8% in the test on OVCAR-5 ovarian; 32.3% with OVCAR-4 ovarian; 44.2% with SK-OV-3 ovarian; 12.3% in the test with IGROV1 ovarian; -13.2% (active) in the test with OVCAR-3 ovarian. In addition, the growth in the test on HS 578T breast is 2.09% (active); in the test on NCI/ADR-RES ovarian, 11.9%.

Consider `N#C/C(=C\C=C\c1ccc(-c2cc(Cl)ccc2Cl)o1)c1nc2ccccc2s1`, for which the growth with SK-MEL-2 melanoma was 104%; in the test on EKVX NSCLC, 80.2%; in the test on SN12C renal it was 92%; in the test with UO-31 renal it was 68.2%; with TK-10 renal, 118%; with ACHN renal it was 90.5%. The growth with CAKI-1 renal was 75.1%; in the test on A498 renal it was 126%; in the test with CCRF-CEM leukemia, 91.8%; in the test on MOLT-4 leukemia it was 99.1%; in the test with SR leukemia, 92.7%; with RPMI-8226 leukemia it was 96.5%. The growth in the test on OVCAR-8 ovarian is 96.4%; with OVCAR-5 ovarian, 102%; in the test on OVCAR-4 ovarian it was 98.9%; in the test on SK-OV-3 ovarian, 76.8%; in the test on IGROV1 ovarian it was 70.6%; in the test on OVCAR-3 ovarian, 105%. For the same compound, the growth in the test with HS 578T breast and with NCI/ADR-RES ovarian was 100% throughout.

Regarding `CC1(C)OB(O)c2cc(-c3nc4ccc5[nH]ncc5c4c4c3CCCC4)ccc21`, the growth with SK-MEL-2 melanoma was 59.3%; in the test with EKVX NSCLC it was 71.8%; with SN12C renal it was 51.2%; in the test with UO-31 renal it was 34.4%; with TK-10 renal, 73.4%; in the test on ACHN renal, 21.1%. Also, the growth in the test on CAKI-1 renal is 20.8%; in the test on A498 renal it was 21.9%; in the test with CCRF-CEM leukemia, 50.2%; with MOLT-4 leukemia, 30.7%; with SR leukemia it was 24.5%; in the test on RPMI-8226 leukemia, 28.1%. Moreover, the growth in the test with OVCAR-8 ovarian is 46.3%; in the test with OVCAR-5 ovarian, 105%; with OVCAR-4 ovarian, 67.1%; in the test with SK-OV-3 ovarian, 33.1%; in the test with IGROV1 ovarian it was 38.7%; with OVCAR-3 ovarian it was 94.6%. Moreover, the figures for the growth in the test with HS 578T breast and with NCI/ADR-RES ovarian were 68.7% and 61.8%, respectively.
